Source: PubChem BioAssay AID652208 (Broad Institute, 2013)
Results with a measured potency or affinity are listed apart. The source made the active and inactive calls.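 Rule for the calls: active = Loss of cell signal with fitted half-effect dose at or below twice the top valid tested dose; inconclusive = Poor fit, or flat fit from -70 to -30 percent; inactive = Half-effect above limit, rising signal, or flat within 30 percent.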

Test: HEK293T cell cytotoxicity, dose response, cytotoxicity control for HIV Vif inhibitor project, cherry-picks (AID 652208)
Conditions: HEK293T viability, CellTiter-Glo luminescence, 24 h; series mostly up to 26 µM
For CCOC(=O)C1CCCN(C(=O)c2cc(S(=O)(=O)N(C)C)ccc2N2CCCC2)C1 (configuration not stated), the outcome was “inactive”.
With CCOC(=O)C1(Cc2ccccc2)CCN(Cc2csc(C(C)=O)c2)CC1 the outcome was “inactive”.
In the case of O=S(=O)(Nn1cnnc1)c1ccccc1, the outcome is reported as “inactive”.
In the case of CCC1=Nc2cc(C(=O)NCc3ccco3)ccc2Sc2ccc(C)cc21, the outcome is reported as “inactive”.
For C[C@@H]1CN([C@H](C)CO)C(=O)CCCn2cc(nn2)CO[C@H]1CN(C)C(=O)c1ccccc1, the outcome was “inactive”.
With O=C(NCc1ccc(OC(F)(F)F)cc1)c1cccc2c1C(=O)c1ccc(N3CCCCC3)cc1S2(=O)=O the outcome was “inactive”.
For O=C(C1COc2ccccc2O1)N1CCN(Cc2ccc3c(c2)OCO3)CC1 (configuration not stated), the outcome was “inactive”.
For CCN(CC)C1Oc2cc3c(cc2C(c2cc(OC)c(OC)c(OC)c2)C1C)OCO3 (configuration not stated), the outcome was “inactive”.
For CC(OC(=O)c1c[nH]c2ccccc12)C(=O)N1CCCC1 (configuration not stated), the outcome was “inactive”.
With O=C1/C(=C/c2ccc(N3CCCC3)cc2)NC(=S)N1C1CC1 the outcome was “inactive”.
With COc1ccc(-c2csc(-c3cccnc3)n2)cc1C the outcome was “inactive”.
With COCCNCC(=O)Nc1nc(C)cs1 the outcome was “inactive”.
In the case of CCN(CCCNC(=O)C1CCC(=O)N1Cc1ccc(C)cc1)c1cccc(C)c1 (configuration not stated), the outcome is reported as “inactive”.
For COc1cc(Nc2nc3ccccc3n3nnnc23)cc(OC)c1OC, the outcome was “inactive”.
With CCOc1ccc(C(C)=O)cc1COC(=O)c1cc([N+](=O)[O-])ccc1N1CCOCC1 the outcome was “inactive”.
For COc1cccc(-c2cc(NC=O)c3ncc(-c4cc(OC)c(OC)c(OC)c4)n3c2)c1, the outcome was “inactive”.
In the case of COc1ccccc1CNC(=O)CSC1=NCCS1, the outcome is reported as “inactive”.
With COc1ccc(-c2cc(C(=O)Nc3ccc4c(c3)OCO4)no2)cc1 the outcome was “inactive”.
For COc1ccc(-c2coc3cc(O)ccc3c2=O)cc1, the outcome was “inactive”.
With O=C(COC(=O)c1ccccc1Br)NC1CCCC1 the outcome was “inactive”.
With CCc1nn(-c2cc(Oc3cccc4ccccc34)nc(-c3ccccc3)n2)c(N)c1C#N the outcome was “inactive”.
In the case of CCC(=O)Nc1ccc(-c2cc3ccccc3oc2=O)cc1, the outcome is reported as “inactive”.
For Cc1ccc(S(=O)(=O)NC(=O)Nn2c(C)nnc2C)cc1, the outcome was “inactive”.
For CCOc1ccc2c(C)c(C(=O)O)oc2c1OCC, the outcome was “inactive”.
With Cc1c(NC(=O)CC(O)(C(F)(F)F)C(F)(F)F)c(=O)n(-c2ccccc2)n1C the outcome was “inactive”.
In the case of O=C(c1cc(-c2ccccc2O)on1)N1CCCCCC1, the outcome is reported as “inactive”.
With COc1ccc(-c2cc(C(=O)Nc3cnn(Cc4ccccc4C)c3)no2)cc1OC the outcome was “inactive”.
For CCN1C(=O)c2cccc3c(S(=O)(=O)Nc4nc(C)cs4)ccc1c23, the outcome was “inactive”.
With CCOc1ccc(N2C(=O)/C(=C/c3cccs3)N(CC(=O)OC)C2=S)cc1 the outcome was “inactive”.
In the case of COc1ccc(C(=O)NC2CC3CCCC(C2)N3Cc2ccccc2)cc1OC (configuration not stated), the outcome is reported as “inactive”.
With Cc1nc(C)n(CC(=O)N2CCCC(C(=O)c3ccc(C(F)(F)F)cc3)C2)n1 (configuration not stated) the outcome was “inactive”.
In the case of COc1ccc(CCNC(=O)[C@@H](NC(N)=O)C(C)C)cc1, the outcome is reported as “inactive”.
In the case of COc1ccc(-c2nc(-c3ccccn3)nc(N3CCN(C)CC3)c2C#N)cc1, the outcome is reported as “inactive”.
For S=C(NC1CC1)N1CCc2ccccc2C1, the outcome was “inactive”.
For O=C(NCc1cccnc1)NC1(C(F)(F)F)Oc2ccc(Cl)cc2O1 (configuration not stated), the outcome was “inactive”.
For Cc1cccc2cc(COC(=O)c3ccco3)c(=O)[nH]c12, the outcome was “inactive”.
In the case of CCN(CC)C(=O)c1cccc(NC(=O)C2=COCCO2)c1, the outcome is reported as “inactive”.
